# Screening data: PubChem BioAssay, National Center for Advancing Translational Sciences (NCATS)
# Six1-Eya2 inh – Six1/Eya2 interaction inhibition. Q15475+O00167. 360,000 compounds, 0.56% hits. activity change, % (test concentration not listed). AID 651725. AlphaScreen GST-Six1/His-Eya2 binding, biochemical; hits give low values
#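 AlphaScreen luminescence read after one hour at 37 °C in darkness. Pin-transferred compounds met GST-Six1 and His-Eya2 protein (5X stock 250 nM/500 nM) plus glutathione donor and Ni-chelate acceptor beads (5X, 50 ug/mL).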
# Akt phos inh – blocks phosphorylation of Akt; Neuro2A IGF-stimulated pAkt S473 HTRF, 20 min; hits give low values; activity change, % for hits at 50 µM; 360,000 compounds, 0.32% hits; AID 651550; in the data active means activity change below about -80%; inconclusive means mostly about -51% to -80%
#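 Neuro2A cells in DMEM with 0.5% FBS, overnight at 37 deg C, given compound at single 50 µM final, then IGF (6 nM final) for 20 min at 37 deg C. Lysed; phospho-Akt Ser473 by HTRF after 24 h, 665/615 ratio.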
# PI5P4K alpha inh – blocks human PI5P4K alpha kinase activity. max response, %. AID 652105. PI5P4Kalpha enzyme, ADP-Glo luminescence, 60 min; hits give low values. 330,000 compounds, 1.2% hits; active means max response of -50% or lower; inconclusive means between -30% and -50%; inactive means -30% or higher; further: value at the top dose of about 77 µM
# Target sequence (P48426 whole entry, looked up): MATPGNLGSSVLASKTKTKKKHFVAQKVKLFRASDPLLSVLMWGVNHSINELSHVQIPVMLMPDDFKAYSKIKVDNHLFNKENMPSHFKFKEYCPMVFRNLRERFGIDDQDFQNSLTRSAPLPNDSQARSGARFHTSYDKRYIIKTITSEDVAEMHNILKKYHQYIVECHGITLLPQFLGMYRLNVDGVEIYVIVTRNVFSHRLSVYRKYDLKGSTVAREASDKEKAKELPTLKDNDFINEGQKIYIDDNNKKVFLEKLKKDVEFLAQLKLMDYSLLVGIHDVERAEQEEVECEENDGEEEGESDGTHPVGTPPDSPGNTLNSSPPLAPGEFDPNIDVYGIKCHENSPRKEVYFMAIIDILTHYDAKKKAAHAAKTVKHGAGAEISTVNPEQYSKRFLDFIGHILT
#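 Luminescence from ADP-Glo served as readout of PI5P4Kalpha activity in a qHTS format. Reaction: enzyme, substrate, compound, ATP at 5 microM final, 60 min at RT.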
# CtBP-E1A inh – CtBP/E1A binding inhibition. AlphaScreen GST-E1A/His-CtBP binding, 1536-well; hits give low values. activity change, % (concentration not given with the values). 340,000 compounds, 0.49% hits
#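 Steps: dispense buffer (Tris pH 8.0, NaCl 300 mM, TCEP 1 mM, BSA, Tween 20); add 5X protein mix (GST-E1A, His-CtBP, 125 nM each); pin 23 nL compound; 2 h at 37 °C, dark; add 5X beads (50 ug/mL); 1 h; read.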
# PI4K2A inh – blocks human PI4K2A kinase activity | purified PI4K2A, ADP-Glo luminescence, 1 h; hits give low values | Q9BTU6 | 420,000 compounds, 0.13% hits | activity change, negative = inhibition, % at 76.9 µM; in the data active means activity change below about -50%; inconclusive means mostly about -30% to -49%;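 further: -100% = wells without enzyme as full effect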
#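 In this quantitative HTS, ADP production by PI4K2A was quantified luminescently after 1 h at ambient temperature; 100 microM adenosine served as plate-quality control.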
# * = called active by the depositor; i = inactive; ? = inconclusive; . = no result given. Shown are actives, neighbours in structure and some others; about 1.8% of the full set was active somewhere. Unless noted, no stated cut-off is given here; in the data, active means activity change below about -65%; inconclusive means mostly about -30% to -63%; inactive means weaker than that. Unless noted, on the % scale 0 is the no-effect control and ±100 the full control effect.
SMILES,Six1-Eya2 inh,Akt phos inh,PI5P4K alpha inh,CtBP-E1A inh,PI4K2A inh
COc1ccc(C(=O)Nc2ccc(-c3n[nH]c(=S)o3)cc2)cc1,-14,i,-55*,-1,1
CS(=O)(=O)N1Cc2ccccc2CC1C(=O)OCC(=O)NCc1ccccc1 (configuration not stated),-2,i,?,1,1
CCN(CC)CCCNC(=O)c1cn(C)c2ccc(S(=O)(=O)N3CCOCC3)cc2c1=O,.,.,.,.,2
O=C(Nc1n[nH]c(=S)s1)c1ccco1,0,i,-61*,-3,-9
Cc1cc(C(F)F)nn1CC(=O)NCc1ccco1,3,i,-9,9,2
O=C(O)c1ccc2c(=O)n3c(nc2c1)/C(=C/c1cccc(Cl)c1Cl)CCCC3,-12,i,-73*,-2,-4
CCOc1cc(/C=N/Nc2ncc(C)c(=O)[nH]2)ccc1O,?,i,-1,-81*,0
Cn1c(=O)n(Cc2ccccc2Cl)c(=O)c2c1[nH]c(=S)n2C,8,i,-56*,4,1
O=C(OCc1ccccc1)c1ccc(Br)o1,39,-107%*,6,13,4
CCCOCc1cc(CN2CCN(c3ccccc3OC)CC2)c(O)c2ncccc12,.,.,.,.,8
COCCNC(=O)c1cccc(OC2CCN(Cc3cccc(C(C)=O)c3)CC2)c1,1,i,4,-2,-1
S=c1nc(-c2cc(Cl)ccc2Cl)[nH][nH]1,-1,i,-64*,-2,-4
Cc1nnc(Nc2ccc(Cl)cc2)s1,-2,i,9,-9,0
CCNc1nc(N)nc(Oc2ccc(C(=O)OC)cc2)n1,1,-95%*,-7,5,-3
COc1cc(N=c2ssnc2Cl)cc(OC)c1OC,4,i,-69*,-1,7
COc1ccc2c(C)c(CC(=O)N3CCN(C(=O)C4COc5ccccc5O4)CC3)c(=O)oc2c1C (configuration not stated),-8,i,-11,2,7
COc1ccc(-c2csc3ncnc(N4CCN(c5cccc(Cl)c5)CC4)c23)cc1,-11,i,19,-9,-6
Oc1ccc(/C=N/Nc2nccnc2Cl)c(O)c1,-92*,i,-9,-96*,-67*
COc1ccc(OC)c(C2CC(=O)N3CN(c4ccccc4)CSC3=C2C#N)c1 (configuration not stated),-6,i,-85*,-2,-11
CC(NC(=O)Cc1ccccc1)C1COc2ccccc2O1 (configuration not stated),0,i,10,4,-1
O=[N+]([O-])c1ccc(O)c(/C=N/Nc2ccccn2)c1,-90*,i,-2,-92*,-5
Oc1ccc(/C=N/Nc2nn3cnnc3c3ccccc23)cc1,-89*,i,-3,-90*,0
O=C1CC(SC(=S)C2CCCC2=O)C(=O)N1 (configuration not stated),-28,i,-80*,-15,-11
NC(=O)c1csc(C2OC(CO)C(O)C2O)n1 (configuration not stated),5,i,3,10,-1
COc1cc(CC2COC(c3ccc(O)c(OC)c3)C2COC(C)=O)ccc1O (configuration not stated),-18,i,-94*,-21,-12
SMILES,Six1-Eya2 inh,Akt phos inh,PI5P4K alpha inh,CtBP-E1A inh,PI4K2A inh
Cc1ccc(NC(=O)CNS(=O)(=O)c2ccc(F)cc2)cc1C,6,i,8,.,1
CCC(c1nnnn1CCOC)N(Cc1cc2cc(C)c(C)cc2[nH]c1=O)CC1CCCO1 (configuration not stated),0,-117%*,0,-5,16
COc1cc(O)c2c(c1)OC(c1ccc(O)cc1)CC2=O (configuration not stated),19,i,1,19,1
COc1ccc(NC(=O)c2ccccc2NS(=O)(=O)c2ccc(C)cc2)c([N+](=O)[O-])c1,-24,i,-2,0,2
COc1cccc(/C=C2/C(=O)NN(c3ccc(C)c(C)c3)C2=O)c1,0,i,2,9,-7
C=Cc1ccc(C(=O)NC2CCCN(Cc3ccccc3F)C2)cc1 (configuration not stated),3,i,0,-7,-1
CCOC(=O)Nc1ccc2c(c1)N(C(=O)CCN1CCOCC1)c1ccccc1S2,-5,i,-1,-13,1
Cc1cccc(NC(=O)/C(=C\c2ccco2)NC(=O)c2cccs2)c1,-6,-110%*,-29,1,-8
Cc1cc(-c2nnc3n2N=C(c2ccccc2)CS3)n[nH]1,?,i,8,?,-1
COc1cc([N+](=O)[O-])cc(/C=N/NC(=O)C(C)Nc2cccc(C)c2)c1O (configuration not stated),-21,i,-24,?,3
CN(C)c1ccc(N=Nc2cccc3ccoc23)cc1,-65*,i,25,.,-3
CC(=O)c1ccc2c(c1)C1C=CCC1C(C(=O)O)N2 (configuration not stated),-68*,i,-91*,?,-13
CC1Cc2cc(S(=O)(=O)N3CCCCC3C)ccc2N1C(=O)C1CCC1 (configuration not stated),1,i,1,.,-7
CCCc1[nH]nc2c1C(c1ccc(OC(=O)N3CCOCC3)c(OC)c1)C(C#N)=C(N)O2 (configuration not stated),-4,i,.,0,-2
O=C(Oc1ccc(C(=S)N2CCOCC2)cc1)c1ccc([N+](=O)[O-])cc1,-83*,i,0,.,2
COC(=O)C(C)Sc1n[nH]c(=S)s1 (configuration not stated),0,i,-72*,-2,12
CCSc1nc2c(c(=O)[nH]1)C(c1ccc(C)cc1)C1=C(CCCC1=O)N2 (configuration not stated),6,i,-1,.,1
O=C(O)c1cc(S(=O)(=O)Nc2ccccc2C(=O)O)ccc1O,20,i,-54*,-6,-3
O=C(Nc1noc2ccccc12)c1ccc(F)cc1,.,.,.,.,-56*
O=C(O)Cc1csc2ccccc12,1,-126%*,-2,6,4
COc1ccc(NC(=O)c2cnn(-c3ccccc3)c2C)cc1,3,i,?,.,?
O=C(O)c1ccc(NC2=C(Cl)C(=O)c3ccccc3C2=O)cc1,4,i,-19,-21,-24
NC(=S)N/N=C/c1ccc(OC(=O)c2cccnc2)cc1,-4,i,7,7,-4
CC(OC(=O)CN(C)S(=O)(=O)c1ccc(Cl)cc1)C(=O)Nc1ncc(Cl)cc1Cl (configuration not stated),1,i,.,2,0
c1ccc(N=Nc2ccc(C3=NCCO3)cc2)cc1,?,i,0,-23,-51*
CCOC(=O)Cc1csc(-n2sc3ccccc3c2=O)n1,-12,i,-107*,-5,-11
O=C1CCCC2=C1C(c1cccc(Br)c1)n1nc(-c3ccco3)nc1N2 (configuration not stated),-6,i,-3,2,-7
Cc1c(O)c(CN2CCCC2)cc2c3c(c(=O)oc12)CCC3,-2,i,.,-10,7
COC(=O)CSc1n[nH]c(=S)s1,-1,i,-21,5,3
c1ccc(-c2nnsc2-c2ccccc2)cc1,22,i,-60*,9,0
